hcDAF12 agonist = H. contortus DAF-12 nuclear receptor activators, primary screen, cell-based, luminescence, HEK293, lit1-tk-luc reporter; hit rate 1.4% among 370,000; activation, % at 6.8 µM; HEK293 hcDAF-12 lit1-tk-luc reporter; 0% DMSO, 100% Δ7-dafachronic acid;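 active = activation above the mean of all tested compounds plus 3 SD, cut at about 5.5% in these data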
DAX1 inh-1 = DAX1 (NR0B1) inhibitors, primary screen, cell-based, HEK293, Gal4-DAX1, luciferase luminescence. AID 504766, 2011. HEK293 Gal4-DAX1 luciferase reporter. inhibition, % at 6.75 µM. Nuclear receptor subfamily 0 group B member 1 (Homo sapiens), P51843. hit rate 0.99% among 340,000;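 active = inhibition above the mean over all tested compounds plus 3 SD, cut at about 4.2% in these data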;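 also: inhibition shows as a rise in luminescence from relieved DAX1 repression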
Target sequence (P51843 207-470 limits assumed): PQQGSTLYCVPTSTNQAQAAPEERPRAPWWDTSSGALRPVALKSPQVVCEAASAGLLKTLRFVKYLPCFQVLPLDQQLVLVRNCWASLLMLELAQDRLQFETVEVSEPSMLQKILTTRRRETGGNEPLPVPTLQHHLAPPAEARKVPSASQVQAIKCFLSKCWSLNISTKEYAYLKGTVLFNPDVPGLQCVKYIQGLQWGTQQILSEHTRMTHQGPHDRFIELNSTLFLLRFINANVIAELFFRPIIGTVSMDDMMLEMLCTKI
DAX1 inh-2 = DAX1 (NR0B1) inhibitors on StAR promoter, primary screen, cell-based, luminescence, SF-1 (NR5A1), full-length DAX-1. HEK293T StAR-luciferase reporter, SF-1/DAX-1 repression relief. inhibition, % at 6.8 µM. hit rate 1.1% among 370,000;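 active = inhibition above the mean over all tested compounds plus 3 SD, cut at about 3.6% in these data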;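 also: higher inhibition means more luminescence from relief of DAX-1 repression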
hgDAF-12 ag = H. glycines DAF-12 receptor agonists, primary screen, cell-based, luminescence, HEK293, GAL4 fusion, UAS-luciferase. HEK293 GAL4-hgDAF12 UAS-luciferase reporter, agonist luminescence; normalized to butyrate control. activation, % at 6.8 µM. Nuclear hormone receptor DAF-12 (Heterodera glycines), GAL4 fusion. hit rate 1.8% among 370,000;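 active = activation above a cutoff set at the mean of all screened compounds plus 3 SD, cut at about 10% in these data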
ssDAF-12 act = S. stercoralis DAF-12 nuclear receptor activators, primary screen, cell-based, luminescence, HEK293, GRIP1 co-expression, lit1-tk-luc | Nuclear hormone receptor DAF-12 (Strongyloides stercoralis) | HEK293 ssDAF-12/GRIP1 lit1-tk-luc reporter; % of 3 µM dafachronic acid response | activation, % at 6.8 µM | hit rate 1% among 370,000 | AID 652126, 2013;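 active = activation above the mean over all tested compounds plus 3 SD, cut at about 0.9% in these data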
A number is an active result. Compounds with a hit are over-represented: about 4.1% of the library has one in this group of screens.

What do the screens show for `O=C1c2ccccc2NC(c2ccccc2O)N1O` (stereo not drawn)?
hcDAF12 agonist: inactive; DAX1 inh-1: inactive; DAX1 inh-2: inactive; hgDAF-12 ag: inactive; ssDAF-12 act: inactive

Results for COc1ccc(C(=O)OCCCN(C)C2CN(Cc3cn(Cc4ccccc4F)nn3)S(=O)(=O)C2)cc1OC (stereo not drawn) ?
hcDAF12 agonist: inactive; DAX1 inh-2: inactive; hgDAF-12 ag: inactive; ssDAF-12 act: inactive

What do the screens show for `COc1ccc(/C=C/C(=O)Nc2cc(C)on2)cc1`?
hcDAF12 agonist: inactive; DAX1 inh-1: inactive; DAX1 inh-2: inactive; hgDAF-12 ag: inactive; ssDAF-12 act: inactive

How did COc1ccc2nc3sc(C(=O)N4CCN(C)CC4)cc3cc2c1 do in these assays?
hcDAF12 agonist: inactive; DAX1 inh-1: inactive; DAX1 inh-2: inactive; hgDAF-12 ag: inactive; ssDAF-12 act: inactive

What do the screens show for `CCOC(=O)c1sc(=NC(=O)c2cccc(C)c2)n(C)c1C`?
hcDAF12 agonist: inactive; DAX1 inh-1: inactive; DAX1 inh-2: 3.8; hgDAF-12 ag: inactive; ssDAF-12 act: inactive

What do the screens show for `CC(Oc1ccccc1)C(=O)NC1=NCCS1` (stereo not drawn)?
hcDAF12 agonist: inactive; DAX1 inh-1: inactive; DAX1 inh-2: 4.0; hgDAF-12 ag: inactive; ssDAF-12 act: inactive

Results for CC(C)(C)c1ccc(OCC(=O)NCC(c2cccs2)N2CCOCC2)cc1 (stereo not drawn) ?
hcDAF12 agonist: inactive; DAX1 inh-1: inactive; DAX1 inh-2: 4.3; hgDAF-12 ag: inactive; ssDAF-12 act: inactive

How did CC(C)[C@H](NC(=O)c1ccccc1)C(=O)N1CCC[C@H]1C(=O)NCc1ccccc1 do in these assays?
hcDAF12 agonist: inactive; DAX1 inh-2: inactive; hgDAF-12 ag: inactive; ssDAF-12 act: inactive

How did O=c1cc(-c2ccccc2)nc2c(-c3ccccc3)c(C(F)(F)F)[nH]n12 do in these assays?
hcDAF12 agonist: inactive; DAX1 inh-2: inactive; hgDAF-12 ag: inactive; ssDAF-12 act: inactive

Results for Cc1cc(NC(=O)CCCC(=O)N(CC(=O)NCCc2ccccc2)Cc2ccc(F)cc2)no1 ?
hcDAF12 agonist: inactive; DAX1 inh-1: inactive; DAX1 inh-2: inactive; hgDAF-12 ag: inactive; ssDAF-12 act: 1.1

Results for CCN(CC)S(=O)(=O)c1ccc(NCCc2ccccn2)nc1 ?
hcDAF12 agonist: inactive; DAX1 inh-1: inactive; DAX1 inh-2: inactive; hgDAF-12 ag: inactive; ssDAF-12 act: inactive

Results for CC(=O)NC(C)C12CC3CC(CC(CC(=O)O)(C3)C1)C2 (stereo not drawn) ?
hcDAF12 agonist: inactive; DAX1 inh-1: 4.4; DAX1 inh-2: inactive; hgDAF-12 ag: inactive; ssDAF-12 act: inactive

How did Cn1c2c(c(=O)n(C)c1=O)[C@@]1(C(=O)Nc3ccccc31)C(C#N)=C(N)O2 do in these assays?
hcDAF12 agonist: inactive; DAX1 inh-1: inactive; DAX1 inh-2: inactive; hgDAF-12 ag: inactive; ssDAF-12 act: inactive

What do the screens show for `CC(C)[C@H](NC(=O)OCc1ccccc1)C(=O)OCC(=O)N1CCCCC1`?
hcDAF12 agonist: inactive; DAX1 inh-1: inactive; DAX1 inh-2: inactive; hgDAF-12 ag: 12; ssDAF-12 act: inactive

How did O=C(Nc1sc2c(c1C(=O)O)CCCCC2)c1cccs1 do in these assays?
hcDAF12 agonist: inactive; DAX1 inh-1: inactive; DAX1 inh-2: inactive; hgDAF-12 ag: inactive; ssDAF-12 act: 1.0

Results for COC(=O)[C@H](C(C)C)N(CCc1cn(Cc2ccccc2)nn1)S(=O)(=O)c1ccccc1Br ?
hcDAF12 agonist: inactive; DAX1 inh-2: inactive; hgDAF-12 ag: inactive; ssDAF-12 act: inactive

Results for COc1cccc(NC(=O)C(=O)NCCC2CCCCN2S(=O)(=O)c2cccs2)c1 (stereo not drawn) ?
hcDAF12 agonist: inactive; DAX1 inh-1: inactive; DAX1 inh-2: 4.1; hgDAF-12 ag: inactive; ssDAF-12 act: inactive

Results for Cc1ccc(C(=O)COC(=O)c2cc(=O)[nH]c3ccccc23)cc1 ?
hcDAF12 agonist: inactive; DAX1 inh-1: inactive; DAX1 inh-2: inactive; hgDAF-12 ag: inactive; ssDAF-12 act: inactive

What do the screens show for `CCCCN(C(=O)COC(=O)C1(c2ccccc2)CC1)c1c(N)n(CCC)c(=O)[nH]c1=O`?
hcDAF12 agonist: inactive; DAX1 inh-1: inactive; DAX1 inh-2: inactive; hgDAF-12 ag: inactive; ssDAF-12 act: inactive

What do the screens show for `CC(C)c1ccc(-c2nc3ccccc3s2)cc1`?
hcDAF12 agonist: inactive; DAX1 inh-1: inactive; DAX1 inh-2: inactive; hgDAF-12 ag: inactive; ssDAF-12 act: inactive

What do the screens show for `CC1=C(C(=O)OC(C)C)C(c2c[nH]c3ccccc23)n2ncnc2N1` (stereo not drawn)?
hcDAF12 agonist: 5.7; DAX1 inh-1: inactive; DAX1 inh-2: inactive; hgDAF-12 ag: inactive; ssDAF-12 act: inactive

How did O=C(CN1C(=O)C2CC=CCC2C1=O)Nc1nc2ccccc2[nH]1 (stereo not drawn) do in these assays?
hcDAF12 agonist: inactive; DAX1 inh-1: 5.4; DAX1 inh-2: inactive; hgDAF-12 ag: inactive; ssDAF-12 act: inactive

Results for Cc1cccc(NC(=O)Nc2ccc3c(c2)CCC3)c1 ?
hcDAF12 agonist: inactive; DAX1 inh-1: inactive; DAX1 inh-2: 4.1; hgDAF-12 ag: inactive; ssDAF-12 act: inactive

Results for CCOCc1nnc(NC(=O)CS(=O)(=O)c2ccc(C)cc2)s1 ?
hcDAF12 agonist: inactive; DAX1 inh-1: inactive; DAX1 inh-2: inactive; hgDAF-12 ag: inactive; ssDAF-12 act: inactive

Results for CC(OC(=O)/C=C/c1cccc(F)c1)C(=O)NC1CCCCC1C (stereo not drawn) ?
hcDAF12 agonist: inactive; DAX1 inh-1: inactive; DAX1 inh-2: inactive; hgDAF-12 ag: inactive; ssDAF-12 act: inactive

How did CCOc1ccccc1CN1CCNC(=O)C1CC(=O)N(C)CCC1CCOCC1 (stereo not drawn) do in these assays?
hcDAF12 agonist: inactive; DAX1 inh-1: inactive; DAX1 inh-2: inactive; hgDAF-12 ag: inactive; ssDAF-12 act: inactive

What do the screens show for `COc1ccc(C(=O)NCCN(C)C)c2nc3ccccc3cc12`?
hcDAF12 agonist: 5.8; DAX1 inh-1: inactive; DAX1 inh-2: inactive; hgDAF-12 ag: inactive; ssDAF-12 act: inactive

How did COc1cccc(-c2cc(C(=O)N3CCN(c4ccc(F)cc4)CC3)no2)c1 do in these assays?
hcDAF12 agonist: inactive; DAX1 inh-1: inactive; DAX1 inh-2: inactive; hgDAF-12 ag: inactive; ssDAF-12 act: inactive

What do the screens show for `O=C(CCCC(=O)NCCc1ccccc1)NCCc1ccccc1`?
hcDAF12 agonist: inactive; DAX1 inh-1: inactive; DAX1 inh-2: inactive; hgDAF-12 ag: inactive; ssDAF-12 act: inactive

How did Nn1c(SCc2ccc(Br)cc2)nnc1-c1n[nH]c2c1CCC2 do in these assays?
hcDAF12 agonist: inactive; DAX1 inh-2: inactive; hgDAF-12 ag: inactive; ssDAF-12 act: inactive

Results for CCOC(=O)Nc1nnc(-c2ccccc2OC)s1 ?
hcDAF12 agonist: 5.8; DAX1 inh-1: inactive; DAX1 inh-2: inactive; hgDAF-12 ag: inactive; ssDAF-12 act: inactive

Bioassay records deposited in PubChem by The Scripps Research Institute Molecular Screening Center.
